Only some compounds are listed: those with a hit (about 11% of all), similar ones and a draw of the others.
PNC inhibitor: High Content Assay for Compounds that inhibit the Assembly of the Perinucleolar Compartment; PC3M PTB-GFP, PNC prevalence imaging, 16 h; stronger effect = lower value; AID 2417, 2010; 140,000 tested, 3.1% active; activity change (PNC), negative = inhibition, % at 10 µM;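 active = readout at or below -70, meaning at least 70% loss of cells showing the perinucleolar compartment, a nuclear body marking cancer cells; inconclusive = readout between -30 and a set limit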;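 also: plate controls were DMSO wells for no effect and camptothecin positive control wells for full effect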
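Read-out is percentage of cells bearing a perinucleolar compartment, from automated 20x imaging of fixed, Hoechst-stained PC3M PTB-GFP cells. Cells were seeded 4 h, then exposed 16 h to compound (23 nl of library stock) in duplicate plates.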
IMPase inh: qHTS Assay for Identifying the Cell-Membrane Permeable IMPase Inhibitors; 120,000 tested, under 10 active; inhibition (IP1 accumulation), % at 46.1 µM; Inositol monophosphatase 1 (Rattus norvegicus), P97697; CHO-M1 cells, IP1 accumulation, HTRF TR-FRET ratio; active = well fitted curve in the direction sought with a large enough effect in the signal ratio, not every such curve was filed as active; inconclusive = small, poorly fitted or top-dose-only effect, or a change in a side signal; inactive = no such curve, though single readings can be large or run the other way; the % refers to the signal ratio;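 also: cells stimulated with carbachol in lithium chloride buffer; plate controls were DMSO basal wells for no effect and reference inhibitor wells for full effect; higher means more IMPase inhibition seen as more IP1 and lower FRET ratio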
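Measured: the HTRF emission ratio (665/620 nm) plus the 620 nm donor channel, each fitted to the Hill equation to give AC50. Cells were CHO-M1 given compounds up to 46 uM and a 30 min carbachol stimulation at 37C.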
HPGD block: qHTS Assay for Inhibitors of HPGD (15-Hydroxyprostaglandin Dehydrogenase). 150,000 tested, 4.3% active. purified HPGD, NADH fluorescence kinetic, PGE2 substrate. AID 894, 2007. 15-hydroxyprostaglandin dehydrogenase [NAD(+)] (Homo sapiens), P15428. Potency, µM, without a hit: at the top dose activity change, negative = inhibition, hits mostly inhibitors; also: potency is read from the fitted curve at half-maximal effect
Target sequence (P15428 whole entry, looked up): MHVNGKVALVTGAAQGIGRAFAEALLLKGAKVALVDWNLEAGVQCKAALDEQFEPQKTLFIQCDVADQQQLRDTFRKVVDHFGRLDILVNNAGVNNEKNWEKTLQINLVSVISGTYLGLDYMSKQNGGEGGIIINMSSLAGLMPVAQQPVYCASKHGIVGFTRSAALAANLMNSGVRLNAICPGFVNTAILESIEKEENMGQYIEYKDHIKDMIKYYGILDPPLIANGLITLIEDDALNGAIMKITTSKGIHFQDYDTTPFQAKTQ
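NADH formation kinetics: reaction with 30 uM PGE2 and 1 mM NAD+ (final), 20 nM enzyme, Tris-HCl pH 8 with Tween 20, after 15 min compound preincubation at room temperature. Fluorescence change, last versus first of five reads.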
IMPase Li inh: qHTS Assay for Identifying the Cell-Membrane Permeable IMPase Inhibitors: Potentiation with Lithium; AID 1457, 2008; 210,000 tested, 0.35% active; Potency, µM (top dose mostly 59.4 µM), for inactives: at the top dose activity, negative = IMPase inhibition, usual class: inhibitors; CHO-M1 cells, IP1 TR-FRET (IP-One), carbachol + lithium; active = well fitted curve in the direction sought with a large enough effect; inconclusive = small, poorly fitted or top-dose-only effect, or another doubt; inactive = no such curve, though single readings can be large; an effect the other way counts as inactive or inconclusive;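 also: IP1 builds up when IMPase is blocked and the TR-FRET signal falls; potency is read from the fitted curve at half-maximal effect; plate controls were basal vehicle for no effect and high inhibitor control for full effect; nearly all actives have a fitted effect of over 50% in size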
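Lithium-sensitised IP1 accumulation assay; M1-expressing CHO cells treated 30 min at 37C with compound. Competitive antibody detection by time-resolved FRET followed a 10 min room-temperature lysis step.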
12-hLO inh: qHTS Assay for Inhibitors of 12-hLO (12-human lipoxygenase). purified 12-hLO, xylenol orange hydroperoxide absorbance. Potency, µM (titrated, usually from 57.1 µM), without a hit: at the highest dose activity change, negative = inhibition, hits mostly inhibitors. 150,000 tested, 0.12% active; active = well fitted curve in the direction sought with a large enough effect; inconclusive = small, poorly fitted or top-dose-only effect, or another doubt; inactive = no such curve, though single readings can be large; an effect the other way counts as inactive or inconclusive; also: potency is read from the fitted curve at half-maximal effect; nearly all actives have a fitted effect of over 55% in size
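Lipoxygenase turnover measured by absorbance at 573 and 405 nm after Fe-XO development. Human 12hLO 150 nM, arachidonate 40 uM, pH 7.0 Hepes buffer with detergent; 15 min compound preincubation, 30 min reaction.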
ALDH1A1 inh: qHTS Assay for Inhibitors of Aldehyde Dehydrogenase 1 (ALDH1A1); Potency, µM (series often up to 75.3 µM), for the others: at the highest dose activity, negative = inhibition, hits mostly inhibitors; Purified ALDH1A1, NADH fluorescence, propionaldehyde substrate; 220,000 tested, 7.3% active;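 also: potency is read from the fitted curve at half-maximal effect; plate controls were no enzyme wells and a reference inhibitor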
Target sequence (P00352 whole entry, looked up): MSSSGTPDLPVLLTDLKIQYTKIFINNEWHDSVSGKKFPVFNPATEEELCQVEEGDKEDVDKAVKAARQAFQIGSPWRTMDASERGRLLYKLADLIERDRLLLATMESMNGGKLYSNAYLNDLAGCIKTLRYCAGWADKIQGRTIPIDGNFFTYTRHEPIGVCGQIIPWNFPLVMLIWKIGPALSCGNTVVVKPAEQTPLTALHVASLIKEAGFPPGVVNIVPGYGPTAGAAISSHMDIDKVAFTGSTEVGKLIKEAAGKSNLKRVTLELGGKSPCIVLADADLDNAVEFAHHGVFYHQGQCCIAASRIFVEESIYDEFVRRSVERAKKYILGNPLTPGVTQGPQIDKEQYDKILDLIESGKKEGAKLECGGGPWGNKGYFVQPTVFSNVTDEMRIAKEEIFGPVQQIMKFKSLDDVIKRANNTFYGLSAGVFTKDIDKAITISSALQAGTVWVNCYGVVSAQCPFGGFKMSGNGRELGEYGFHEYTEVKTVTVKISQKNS
Starred values were filed as active, the others as inactive; u = inconclusive; x = no result shown; [ ] = another dose, or the depositor's remark. Unless noted, calls follow the shape of the dose curve; as a rule, active = well fitted inhibition curve with a large enough effect (not every such curve was filed as active); inconclusive = small, poorly fitted or top-dose-only effect, or another doubt; inactive = no such curve, though single readings can be large or run the other way. Unless noted, % is scaled to controls: 0 for no effect and ±100 for the full control effect.

SMILES	PNC inhibitor	IMPase inh	HPGD block	IMPase Li inh	12-hLO inh	ALDH1A1 inh
Cc1n[nH]c(C)c1C(=O)CC1(O)C(=O)N(CCc2ccccc2)c2ccc(Br)cc21 (stereo not given)	20	6	-11%	5%[38.3 µM]	4%	u
CC1CCN(Cc2c(O)ccc3c(=O)c(-c4cccc(Cl)c4)c(C(F)(F)F)oc23)CC1	x	-1	x	x	x	x
O=C(O)C1CCCN(S(=O)(=O)c2ccc(Br)s2)C1 (stereo not given)	x	x	x	-9%	x	-1%
N#Cc1cnn2ccc(-c3ccc4c(c3)CCC4)nc12	x	x	x	-5%	x	u
O=C(O)CSc1nc2c(c(C(F)(F)F)n1)CCc1ccccc1-2	x	x	x	4%	x	3%
COC1OC2COC(c3ccccc3)OC2C(O)C1O (stereo not given)	x	2	-11%	3%	1%	5%
O=C1c2cccnc2C(Nc2ccc(F)c(Cl)c2)N1Cc1cccs1 (stereo not given)	x	x	x	-13%	x	11µM*
COc1ccc(O[C@H]2C=C[C@@H](c3ccccc3)O[C@H]2COC(=O)CC/C(C)=N\O[C@@H](C)c2cc(-c3c(C)cc(C)cc3C)no2)cc1	x	x	x	x	x	9%[13.5 µM]
Cc1cccc(CNc2ncncc2-c2ccccc2Cl)c1	x	x	x	23%	x	4%
COc1ccc(-c2nc3cnc(OC)nc3n(Cc3cccc(OC)c3)c2=O)cc1	x	x	u	u	-1%	u
COc1cc(NCCC(=O)c2cccs2)c(OC)cc1Cl	x	x	x	4%	x	1.4µM*
C=CCN1C(=O)[C@]2(c3ccccc31)C1CCCC=C1C(C#N)=C(N)C2(C#N)C#N (stereo not given in full)	-11	10	-10%	2%[38.3 µM]	u	4µM*
COc1ccc(NC(=O)/C(C#N)=C/c2c(C)nn(-c3ccc(F)cc3)c2Cl)cc1Cl	-83*	x	-13%	-19%	-4%	9%
O=[N+]([O-])/C(=C\Nc1ccccc1Cl)S(=O)(=O)c1ccccc1	-25	4	32µM*	8%[38.3 µM]	-16%	-99%
COc1ccc(N=C2NN=C(c3ccc4c(c3)OCCO4)CS2)cc1	30	-19	-3%	u	-15%	25µM*
CC1CN(C2CCN(S(=O)(=O)c3ccc4ccccc4c3)CC2)CC(C)O1 (stereo not given)	11	7	x	x	-28%	14µM*
Cc1ccc(C(=O)COC(=O)CN2C(=O)C3C4CCC(C4)C3C2=O)cc1[N+](=O)[O-] (stereo not given)	45	1	x	x	-1%	20µM*
CCC(=O)Nc1ccc(C(=O)CSc2nnc(-c3ccccc3F)n2CCc2ccccc2)cc1	17	-6	-6%	13%	-2%	22µM*
CCCC(=O)NCCc1c2n(c3ccc(OC)cc13)CCCc1ccccc1-2	x	3	u	29%	-6%	u
O=C(CSc1nc(-c2ccco2)cc(C(F)(F)F)n1)N1CCN(c2ccc(Cl)cc2)CC1	-27	-13	-22%	7%	-2%	-10%
Cc1c(N=Cc2ccc(O)c(Br)c2)cccc1[N+](=O)[O-]	u	x	u	-14%	-3%	22µM*
CCOC(=O)c1c(NC(=O)CSc2nnc(-c3ccc(C)cc3)o2)sc(C(C)=O)c1C	-23	-12	-10%	17%[38.3 µM]	9%	2%
Oc1ccccc1-c1cc(-c2ccccc2)no1	u	8	1.6µM*	-4%[38.3 µM]	3%	4%
S=c1nc(Cc2ccc(Cl)cc2)[nH]c2ccccc12	x	x	x	-9%	x	0%
O=C(Nc1cc(S(=O)(=O)N2CCOCC2)ccc1O)c1ccc(NS(=O)(=O)c2ccc(Cl)s2)cc1	-134*	x	-14%	2%	-7%	-13%
SMILES	PNC inhibitor	IMPase inh	HPGD block	IMPase Li inh	12-hLO inh	ALDH1A1 inh
CCN1C(=S)SC(=O)C1=C1C=C(C)N(CCOC)C(C)=C1	-1	12	-27%	23%[38.3 µM]	-8%	6.3µM*
Cc1ccc(NC2SC(=O)N(Cc3cccc(C(=O)O)c3)C2=O)cc1 (stereo not given)	7	0	-5%	-9%[38.3 µM]	-6%	25µM*
O=[N+]([O-])c1ccc(Cl)c(CNc2ncnc3c2ncn3[C@@H]2CCCCO2)c1	x	x	3.5µM*	8%	0%[11.4 µM]	-9%[13.5 µM]
COc1ccc(OC)c(-n2c(-c3cc(-c4ccc(F)cc4)n[nH]3)n[nH]c2=S)c1	-12	u	x	x	-16%	-9%
OCC#CCSc1nnc(-c2ccccc2Br)o1	7	7	-19%	-4%[38.3 µM]	2%	20µM*
CC1(C)CCCN(C(=O)c2ccc3c(c2NCCO)C(=O)c2ccccc2C3=O)C1	17	x	16µM*	-4%	-1%	u
Cn1c(N)nc2c(nc(OCc3ccccc3)n2[C@@H]2O[C@H](CO)[C@@H](O)[C@@H]2O)c1=O	x	x	3%	5%	-2%[11.4 µM]	2%[13.5 µM]
CCOCC(=O)Nc1nc2ccc(OC)cc2s1	-15	1	-12%	16%[38.3 µM]	-2%	18µM*
CCCCCCCCCCCCSCCOCCO	x	x	-6%	-1%	-5%[0.00818 µM]	-3%
Cc1cc(C(=O)CSc2nnnn2-c2ccc(O)cc2)c(C)n1C	x	x	x	7%	x	16µM*
COc1ccc2[nH]c(=S)[nH]c2c1	-12	-4	28µM*	-12%[38.3 µM]	-6%	-6%
N#Cc1c(NCc2ccccc2)ccnc1NCc1cccnc1	-106*	-8[1.84 µM]	13µM*	44%[38.3 µM]	1%	4%
COc1ccc(-c2noc(COc3ccc(Br)cc3C)n2)cc1OC	x	-11	x	x	x	x
CCOC(=O)C1(CCOc2ccccc2)CCN(Cc2ccc(COC)o2)CC1	x	x	x	6%	x	11%
